Measured values published in PubChem BioAssay (NCATS).
Results filed as inconclusive are left out. Activity calls are given as the source filed them. Calls come from the whole dose curve; as a rule, active = well fitted curve in the direction sought with a large enough effect; inconclusive = small, poorly fitted or top-dose-only effect, or another doubt; inactive = no such curve, though single readings can be large; an effect the other way counts as inactive or inconclusive.

What was measured:
[1] = molecular target: ATP-dependent 6-phosphofructokinase (Trypanosoma brucei brucei) (UniProt O15648); assay: qHTS Assay to Find Inhibitors of T. brucei phosphofructokinase: hit validation (AID 492961);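 note: luminescence reports ADP formed as PFK phosphorylates fructose-6-phosphate with ATP; % is set by controls: 0 for no effect and ±100 for the full control effect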
Outline: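 Reaction: 0.1 M triethanolamine pH 8.0, 5 mM MgCl2, F6P 0.5 mM, ATP 0.1 mM, PFK 1.25 nM, 45 min RT. Read-out: ADP-Glo luminescence. Analysis: concentration-response fits, classed by r2 and efficacy.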

[2] = molecular target: Ubiquitin carboxyl-terminal hydrolase 1 (Homo sapiens) (UniProt O94782); assay: Inhibitors of USP1/UAF1: Pilot qHTS (AID 504865); note: potency is the fitted concentration of half-maximal effect; nearly all actives have a fitted effect of over 35% in size
Outline: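 USP1/UAF1 complex at 1 nM preincubated 15 min at room temperature with compound, then Ub-Rho substrate added at 150 nM final. Fluorescence (480/540 nm) read kinetically in 50 mM HEPES pH 7.8, 0.5 mM EDTA, 1 mM TCEP, 0.1 mg/ml BSA, 0.01% Tween-20.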

[3] = molecular target: Luciferin 4-monooxygenase (Photinus pyralis) (UniProt P08659); assay: Biochemical firefly luciferase enzyme assay for NPC (AID 624030); note: potency is the fitted concentration of half-maximal effect; nearly all actives have a fitted effect of over 70% in size
Outline: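 Counter-screen for direct inhibition of the luciferase enzyme by approved-drug library compounds, run at 10 nM enzyme in 50 mM Tris acetate (final). Luminescence was read within 5 min of enzyme-buffer addition and normalized to PTC124 versus DMSO (0%).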

[4] = S16 Schwann cell viability assay (CellTiter-Glo assay) (AID 624031);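 note: native untransfected S16 rat Schwann cells; cellular ATP luminescence as a viability measure; plate controls were DMSO-treated cells for no effect and cell-free wells for full effect; nearly all actives have a fitted effect of over 70% in size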
Outline: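 Rat S16 Schwann cells without reporter constructs received compound or DMSO for 24 h at 37 °C under 5% CO2. Cellular ATP was then quantified by CellTiter-Glo luminescence, with vehicle wells defined as 0% activity and cell-free wells as reference.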

[5] = S16 Schwann cell PMP22 intronic element firefly luciferase assay (AID 624032);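 note: plate controls were DMSO for no effect and PTC124 positive control mean for full effect; nearly all actives have a fitted effect of over 30% in size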
Outline: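 Rat S16 Schwann cells stably carrying a PMP22 intronic element-driven Fluc reporter were seeded overnight, then exposed to compounds for 24 h at 37 °C. Luminescence was normalized to PTC124 (positive control) and DMSO (0% activity).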

[6] = molecular target: Furin (Homo sapiens) (UniProt P09958); assay: Furin counterscreen qHTS for Zika virus inhibitors (AID 1347149); note: potency is the fitted concentration of half-maximal effect; nearly all actives have a fitted effect of over 70% in size
Outline: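 Counterscreen measures cleavage of 2 microM BOC-RVRR-AMC, below its ~15 microM Km, by 5 nM full-length human furin at pH 7.0 after a 15-min compound preincubation. Inhibition derives from the 15-min fluorescence increase at 37C.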

[7] = Confirmatory screen GU Rhodamine qHTS for Zika virus inhibitors qHTS (AID 1347157); note: potency is the fitted concentration of half-maximal effect; nearly all actives have a fitted effect of over 70% in size
Outline: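 Percent inhibition derives from the 15-min fluorescence change (ex 480, em 540 nm), normalized to no-enzyme and no-inhibitor wells. Reactions contained 25 nM NS2B-NS3 complex and 1.5 microM substrate in 10 mM Tris-HCl pH 8.0.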

[8] = Confirmatory screen NINDS Rhodamine qHTS for Zika virus inhibitors (AID 1347161); note: potency is the fitted concentration of half-maximal effect; nearly all actives have a fitted effect of over 60% in size
Outline: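 Percent inhibition, normalized to uninhibited and enzyme-free controls, is fitted to a 4-parameter Hill equation. Fluorescence change comes from a 15-min cleavage of 1.5 microM bis-peptide Rhodamine110 substrate by 25 nM linked NS2B-NS3 at room temperature.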

[9] = Tertiary RLuc qRT-PCR qHTS assay for Zika virus inhibitors (AID 1347169); note: top concentration of the series differs between compounds; % is set by controls: 0 for no effect and ±100 for the full control effect; nearly all actives have a fitted effect of over 55% in size
Outline: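 Vero cells (1,000/well) infected with recombinant ZIKV-RLuc (Cambodian) at MOI 1-2 after compound addition, 48-72 hrs at 37 degrees C. Live-cell Renilla luciferase substrate added; luminescence read after 1-1.5 hrs.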

[10] = qHTS profiling for inhibitors of Plasmodium falciparum proliferation (AID 504749);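 note: 0% = DMSO vehicle and full inhibition = artemisinin control; nearly all actives have a fitted effect of over 60% in size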; settings: P. falciparum in erythrocytes, SYBR Green DNA, 72 h, at 28.7 µM (top of the series)
Outline: (§1)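 Fluorescence of SYBR Green-bound parasite DNA, read at 485/535 nm, served as the growth measure. Infected erythrocytes were cultured with compound 72 h; artemisinin (0.29 uM) and DMSO wells defined the normalization range.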

[11] = system: 3D7; assay: as above; settings: P. falciparum in erythrocytes, SYBR Green DNA, 72 h; series mostly up to 28.7 µM
Outline: as §1

[12] = system: AA1029; assay: as above; settings: P. falciparum in erythrocytes, SYBR Green DNA, 72 h; series mostly up to 28.7 µM
Outline: as §1

[13] = system: AS120; assay: as above; settings: P. falciparum in erythrocytes, SYBR Green DNA, 72 h; series mostly up to 28.7 µM
Outline: as §1

[14] = system: ATS189; assay: as above; settings: P. falciparum in erythrocytes, SYBR Green DNA, 72 h; series mostly up to 28.7 µM
Outline: as §1

[15] = system: ATS95; assay: as above; settings: P. falciparum in erythrocytes, SYBR Green DNA, 72 h; series mostly up to 28.7 µM
Outline: as §1

[16] = system: C2A; assay: as above; settings: P. falciparum in erythrocytes, SYBR Green DNA, 72 h; series mostly up to 28.7 µM
Outline: as §1

[17] = system: CP185; assay: as above; settings: P. falciparum in erythrocytes, SYBR Green DNA, 72 h; series mostly up to 28.7 µM
Outline: as §1

[18] = system: CP191; assay: as above; settings: P. falciparum in erythrocytes, SYBR Green DNA, 72 h; series mostly up to 28.7 µM
Outline: as §1

[19] = system: CP192; assay: as above; settings: P. falciparum in erythrocytes, SYBR Green DNA, 72 h; series mostly up to 28.7 µM
Outline: as §1

[20] = system: CP194; assay: as above; settings: P. falciparum in erythrocytes, SYBR Green DNA, 72 h; series mostly up to 28.7 µM
Outline: as §1

[21] = system: CP201; assay: as above; settings: P. falciparum in erythrocytes, SYBR Green DNA, 72 h; series mostly up to 28.7 µM
Outline: as §1

[22] = system: CP211; assay: as above; settings: P. falciparum in erythrocytes, SYBR Green DNA, 72 h; series mostly up to 28.7 µM
Outline: as §1

[23] = system: CP217; assay: as above; settings: P. falciparum in erythrocytes, SYBR Green DNA, 72 h; series mostly up to 28.7 µM
Outline: as §1

[24] = system: CP237; assay: as above; settings: P. falciparum in erythrocytes, SYBR Green DNA, 72 h; series mostly up to 28.7 µM
Outline: as §1

[25] = system: CP238; assay: as above; settings: P. falciparum in erythrocytes, SYBR Green DNA, 72 h; series mostly up to 28.7 µM
Outline: as §1

[26] = system: CP250; assay: as above; settings: P. falciparum in erythrocytes, SYBR Green DNA, 72 h; series mostly up to 28.7 µM
Outline: as §1

[27] = system: CP252; assay: as above; settings: P. falciparum in erythrocytes, SYBR Green DNA, 72 h; series mostly up to 28.7 µM
Outline: as §1

[28] = system: CP256; assay: as above; settings: P. falciparum in erythrocytes, SYBR Green DNA, 72 h; series mostly up to 28.7 µM
Outline: as §1

[29] = system: CP260; assay: as above; settings: P. falciparum in erythrocytes, SYBR Green DNA, 72 h; series mostly up to 28.7 µM
Outline: as §1

[30] = system: CP262; assay: as above; settings: P. falciparum in erythrocytes, SYBR Green DNA, 72 h; series mostly up to 28.7 µM
Outline: as §1

[31] = system: CP265; assay: as above; settings: P. falciparum in erythrocytes, SYBR Green DNA, 72 h; series mostly up to 28.7 µM
Outline: as §1

[32] = system: CP266; assay: as above; settings: P. falciparum in erythrocytes, SYBR Green DNA, 72 h; series mostly up to 28.7 µM
Outline: as §1

[33] = system: CP268; assay: as above; settings: P. falciparum in erythrocytes, SYBR Green DNA, 72 h; series mostly up to 28.7 µM
Outline: as §1

[34] = system: CP269; assay: as above; settings: P. falciparum in erythrocytes, SYBR Green DNA, 72 h; series mostly up to 28.7 µM
Outline: as §1

[35] = system: CP286; assay: as above; settings: P. falciparum in erythrocytes, SYBR Green DNA, 72 h; series mostly up to 28.7 µM
Outline: as §1

[36] = system: CP291; assay: as above; settings: P. falciparum in erythrocytes, SYBR Green DNA, 72 h; series mostly up to 28.7 µM
Outline: as §1

[37] = system: CP297; assay: as above; settings: P. falciparum in erythrocytes, SYBR Green DNA, 72 h; series mostly up to 28.7 µM
Outline: as §1

[38] = system: CP305; assay: as above; settings: P. falciparum in erythrocytes, SYBR Green DNA, 72 h; series mostly up to 28.7 µM
Outline: as §1

[39] = system: CP315; assay: as above; settings: P. falciparum in erythrocytes, SYBR Green DNA, 72 h; series mostly up to 28.7 µM
Outline: as §1

[40] = system: CP325; assay: as above; settings: P. falciparum in erythrocytes, SYBR Green DNA, 72 h; series mostly up to 28.7 µM
Outline: as §1

[41] = system: CP329; assay: as above; settings: P. falciparum in erythrocytes, SYBR Green DNA, 72 h; series mostly up to 28.7 µM
Outline: as §1

[42] = system: CP335; assay: as above; settings: P. falciparum in erythrocytes, SYBR Green DNA, 72 h; series mostly up to 28.7 µM
Outline: as §1

[43] = system: DFO2036; assay: as above; settings: P. falciparum in erythrocytes, SYBR Green DNA, 72 h; series mostly up to 28.7 µM
Outline: as §1

[44] = system: DIV14; assay: as above; settings: P. falciparum in erythrocytes, SYBR Green DNA, 72 h; series mostly up to 28.7 µM
Outline: as §1

[45] = system: DIV17; assay: as above; settings: P. falciparum in erythrocytes, SYBR Green DNA, 72 h; series mostly up to 28.7 µM
Outline: as §1

[46] = system: DIV30; assay: as above; settings: P. falciparum in erythrocytes, SYBR Green DNA, 72 h; series mostly up to 28.7 µM
Outline: as §1

[47] = system: ECU; assay: as above; settings: P. falciparum in erythrocytes, SYBR Green DNA, 72 h; series mostly up to 28.7 µM
Outline: as §1

[48] = system: FAB9; assay: as above; settings: P. falciparum in erythrocytes, SYBR Green DNA, 72 h; series mostly up to 28.7 µM
Outline: as §1

[49] = system: GB4; assay: as above; settings: P. falciparum in erythrocytes, SYBR Green DNA, 72 h; series mostly up to 28.7 µM
Outline: as §1

[50] = system: JCK; assay: as above; settings: P. falciparum in erythrocytes, SYBR Green DNA, 72 h; series mostly up to 28.7 µM
Outline: as §1

[51] = system: N140; assay: as above; settings: P. falciparum in erythrocytes, SYBR Green DNA, 72 h; series mostly up to 28.7 µM
Outline: as §1

[52] = system: P93_24; assay: as above; settings: P. falciparum in erythrocytes, SYBR Green DNA, 72 h; series mostly up to 28.7 µM
Outline: as §1

[53] = system: P94_40; assay: as above; settings: P. falciparum in erythrocytes, SYBR Green DNA, 72 h; series mostly up to 28.7 µM
Outline: as §1

[54] = system: PAD; assay: as above; settings: P. falciparum in erythrocytes, SYBR Green DNA, 72 h; series mostly up to 28.7 µM
Outline: as §1

[55] = system: PC15; assay: as above; settings: P. falciparum in erythrocytes, SYBR Green DNA, 72 h; series mostly up to 28.7 µM
Outline: as §1

[56] = system: PC26; assay: as above; settings: P. falciparum in erythrocytes, SYBR Green DNA, 72 h; series mostly up to 28.7 µM
Outline: as §1

[57] = system: PC49; assay: as above; settings: P. falciparum in erythrocytes, SYBR Green DNA, 72 h; series mostly up to 28.7 µM
Outline: as §1

[58] = system: SC27B; assay: as above; settings: P. falciparum in erythrocytes, SYBR Green DNA, 72 h; series mostly up to 28.7 µM
Outline: as §1

[59] = system: TAB109; assay: as above; settings: P. falciparum in erythrocytes, SYBR Green DNA, 72 h; series mostly up to 28.7 µM
Outline: as §1

[60] = system: TAB113; assay: as above; settings: P. falciparum in erythrocytes, SYBR Green DNA, 72 h; series mostly up to 28.7 µM
Outline: as §1

[61] = system: TAB165; assay: as above; settings: P. falciparum in erythrocytes, SYBR Green DNA, 72 h; series mostly up to 28.7 µM
Outline: as §1

[62] = system: W2; assay: as above; settings: P. falciparum in erythrocytes, SYBR Green DNA, 72 h; series mostly up to 28.7 µM
Outline: as §1

ATP-dependent 6-phosphofructokinase (Trypanosoma brucei brucei), sequence (O15648 whole entry, looked up): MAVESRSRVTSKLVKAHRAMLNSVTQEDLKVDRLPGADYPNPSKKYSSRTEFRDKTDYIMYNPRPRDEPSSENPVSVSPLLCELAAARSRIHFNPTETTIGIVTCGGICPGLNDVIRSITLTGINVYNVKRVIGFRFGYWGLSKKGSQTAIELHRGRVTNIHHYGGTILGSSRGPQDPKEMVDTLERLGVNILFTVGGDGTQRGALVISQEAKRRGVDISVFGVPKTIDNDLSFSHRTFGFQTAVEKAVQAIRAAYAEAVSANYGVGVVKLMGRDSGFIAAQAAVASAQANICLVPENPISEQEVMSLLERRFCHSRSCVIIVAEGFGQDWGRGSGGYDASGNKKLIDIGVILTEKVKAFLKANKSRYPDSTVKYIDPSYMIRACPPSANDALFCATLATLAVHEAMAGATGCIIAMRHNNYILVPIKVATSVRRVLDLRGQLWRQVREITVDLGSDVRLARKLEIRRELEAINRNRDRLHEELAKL
Furin (Homo sapiens), sequence (P09958 whole entry, looked up): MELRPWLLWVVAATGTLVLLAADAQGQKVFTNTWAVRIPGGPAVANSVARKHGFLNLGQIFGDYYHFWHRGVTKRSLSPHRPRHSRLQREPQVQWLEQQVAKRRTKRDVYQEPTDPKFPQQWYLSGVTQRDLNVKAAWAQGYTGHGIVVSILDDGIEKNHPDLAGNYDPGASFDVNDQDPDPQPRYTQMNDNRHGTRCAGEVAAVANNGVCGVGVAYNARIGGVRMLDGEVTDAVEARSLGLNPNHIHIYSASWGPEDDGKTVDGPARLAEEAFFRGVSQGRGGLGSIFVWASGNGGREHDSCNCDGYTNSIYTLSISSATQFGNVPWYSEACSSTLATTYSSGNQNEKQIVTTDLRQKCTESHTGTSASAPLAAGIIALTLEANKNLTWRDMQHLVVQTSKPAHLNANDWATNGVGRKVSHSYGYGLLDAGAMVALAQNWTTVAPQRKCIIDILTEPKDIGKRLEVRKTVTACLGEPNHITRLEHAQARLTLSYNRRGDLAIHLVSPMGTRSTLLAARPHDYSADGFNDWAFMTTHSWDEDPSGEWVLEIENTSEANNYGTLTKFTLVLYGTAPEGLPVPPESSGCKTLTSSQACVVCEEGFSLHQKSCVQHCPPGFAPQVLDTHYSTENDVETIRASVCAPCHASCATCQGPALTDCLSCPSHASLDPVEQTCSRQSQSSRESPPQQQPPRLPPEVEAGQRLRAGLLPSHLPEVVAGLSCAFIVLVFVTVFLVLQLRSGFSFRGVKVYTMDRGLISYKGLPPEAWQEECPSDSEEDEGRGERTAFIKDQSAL
Ubiquitin carboxyl-terminal hydrolase 1 (Homo sapiens), sequence (O94782 whole entry, looked up): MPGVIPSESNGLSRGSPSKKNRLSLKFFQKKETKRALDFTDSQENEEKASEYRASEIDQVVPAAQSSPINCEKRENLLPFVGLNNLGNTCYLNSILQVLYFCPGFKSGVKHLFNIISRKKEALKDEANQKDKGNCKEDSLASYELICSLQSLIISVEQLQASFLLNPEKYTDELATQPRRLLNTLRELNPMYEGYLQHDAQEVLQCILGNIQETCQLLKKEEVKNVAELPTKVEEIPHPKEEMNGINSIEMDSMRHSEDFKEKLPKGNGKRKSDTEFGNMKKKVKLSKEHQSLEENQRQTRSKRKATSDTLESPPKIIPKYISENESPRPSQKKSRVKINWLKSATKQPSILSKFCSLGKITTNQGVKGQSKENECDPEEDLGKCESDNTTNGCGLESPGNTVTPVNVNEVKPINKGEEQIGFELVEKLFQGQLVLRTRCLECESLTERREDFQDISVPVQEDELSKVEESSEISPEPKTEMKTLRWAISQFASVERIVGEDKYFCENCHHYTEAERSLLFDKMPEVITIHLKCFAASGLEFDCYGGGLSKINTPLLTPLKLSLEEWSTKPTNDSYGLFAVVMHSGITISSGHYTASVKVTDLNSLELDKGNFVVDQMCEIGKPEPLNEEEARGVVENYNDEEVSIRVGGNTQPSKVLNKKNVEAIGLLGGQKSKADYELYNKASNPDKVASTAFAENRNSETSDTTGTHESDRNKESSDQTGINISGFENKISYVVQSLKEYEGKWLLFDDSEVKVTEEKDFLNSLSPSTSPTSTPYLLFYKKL
Luciferin 4-monooxygenase (Photinus pyralis), sequence (P08659 whole entry, looked up): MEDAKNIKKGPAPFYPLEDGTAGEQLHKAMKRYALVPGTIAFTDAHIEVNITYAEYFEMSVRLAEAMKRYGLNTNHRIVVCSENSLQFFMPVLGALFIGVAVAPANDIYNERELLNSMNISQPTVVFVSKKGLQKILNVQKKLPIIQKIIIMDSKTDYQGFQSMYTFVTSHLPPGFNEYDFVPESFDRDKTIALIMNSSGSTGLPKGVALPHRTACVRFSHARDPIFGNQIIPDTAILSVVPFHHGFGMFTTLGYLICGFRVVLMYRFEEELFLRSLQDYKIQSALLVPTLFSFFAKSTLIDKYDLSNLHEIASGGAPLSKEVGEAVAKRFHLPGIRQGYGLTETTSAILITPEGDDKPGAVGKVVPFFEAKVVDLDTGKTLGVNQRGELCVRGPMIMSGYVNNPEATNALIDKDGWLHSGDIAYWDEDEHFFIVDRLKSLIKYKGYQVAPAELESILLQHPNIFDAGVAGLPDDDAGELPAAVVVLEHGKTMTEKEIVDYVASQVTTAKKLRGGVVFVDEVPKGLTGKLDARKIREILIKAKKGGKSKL

CC(C)(O)c1ccccc1CC[C@H](SCC1(CC(=O)O)CC1)c1cccc(/C=C/c2ccc3ccc(Cl)cc3n2)c1
active: Potency [2] 39.8 µM | Potency [3] 11.4 µM | Potency [6] 52.7 µM | Potency [7] 11.2 µM | Potency [8] 22.4 µM
inactive: outcome [1] | outcome [4] | Potency [5] | Potency [9] | activity, negative = inhibition ([10]; parasite line A) -2.01% | activity, negative = inhibition ([10]; parasite line B) -18.3% | Potency [11] | Potency [12] | Potency [13] | Potency [14] | Potency [15] | Potency [16] | Potency [17] | Potency [18] | Potency [19] | Potency [20] | Potency [21] | Potency [22] | Potency [23] | Potency [24] | Potency [25] | Potency [26] | Potency [27] | Potency [28] | Potency [29] | Potency [30] | Potency [31] | Potency [32] | Potency [33] | Potency [34] | Potency [35] | Potency [36] | Potency [37] | Potency [38] | Potency [39] | Potency [40] | Potency [41] | Potency [42] | Potency [43] | Potency [44] | Potency [45] | Potency [46] | Potency [47] | Potency [48] | Potency [49] | Potency [50] | Potency [51] | Potency [52] | Potency [53] | Potency [54] | Potency [55] | Potency [56] | Potency [57] | Potency [58] | Potency [59] | Potency [60] | Potency [61] | Potency [62]
